Results from PubChem BioAssay AID1259318 (Sanford-Burnham Center for Chemical Genomics, 2017).
Hit rate of the full screen: of about 370,000 compounds, about 3,000 (0.81%) were called active. The sample holds actives, similar compounds and a random draw of the others, so the mix is not that of the screen.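 How the source made its calls: active means activity above about 14% (limit read from the data; passing the limit was not always enough); inactive means the rest.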

Molecular target: Nuclear receptor subfamily 1 group D member 1 (Homo sapiens) (UniProt P20393)
Test: Rev-erbα–DNA interaction modulation – biochemical, FITC-DNA, fluorescence polarization, uHTS, primary screen (AID 1259318);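 further: 0% = DMSO wells with 35 nM protein and 100% = DMSO wells with 750 nM protein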
Settings: Rev-erbα–FITC-DNA binding, 90 min, at 10 µM, hits give high values

Sequence of Nuclear receptor subfamily 1 group D member 1 (Homo sapiens) (P20393 whole entry, looked up): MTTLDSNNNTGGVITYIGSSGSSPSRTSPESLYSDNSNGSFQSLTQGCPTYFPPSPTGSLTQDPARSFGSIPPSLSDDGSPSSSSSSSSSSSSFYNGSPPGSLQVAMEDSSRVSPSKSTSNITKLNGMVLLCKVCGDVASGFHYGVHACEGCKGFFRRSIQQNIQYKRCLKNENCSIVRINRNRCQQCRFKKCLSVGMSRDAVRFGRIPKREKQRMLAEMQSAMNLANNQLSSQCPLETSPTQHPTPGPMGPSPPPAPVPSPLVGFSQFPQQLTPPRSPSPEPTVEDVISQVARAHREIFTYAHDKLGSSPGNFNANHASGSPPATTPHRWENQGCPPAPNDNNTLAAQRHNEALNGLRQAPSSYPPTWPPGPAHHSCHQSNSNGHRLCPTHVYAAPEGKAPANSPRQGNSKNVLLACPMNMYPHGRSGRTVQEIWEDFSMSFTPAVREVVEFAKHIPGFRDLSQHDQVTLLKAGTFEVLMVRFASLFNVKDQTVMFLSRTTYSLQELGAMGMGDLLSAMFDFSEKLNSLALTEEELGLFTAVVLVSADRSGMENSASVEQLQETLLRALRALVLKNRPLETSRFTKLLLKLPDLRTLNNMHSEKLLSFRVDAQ

| SMILES | activity |
| --- | --- |
| O=C1NS(=O)(=O)c2ccccc21 | 4.73% (inactive) |
| C=CCOc1cccc(CNn2cn[nH]c2=S)c1 | -6% (inactive) |
| CC1CCCC(NC(=O)CSc2nccn2C)C1C (stereo unspecified) | -3.46% (inactive) |
| COc1ccc(Cc2nnc(NC(=O)c3ccc(OC)cc3OC)s2)cc1 | 45.2% (active) |
| COCCCNc1nc2c(-c3cccc(C)c3)nnn2c2ccc(Cl)cc12 | 52.9% (active) |
| Cc1nc(N2CCC(C)CC2)c2c(C)c(C(=O)Nc3cc(F)ccc3C)sc2n1 | 15.7% (inactive) |
| COc1ccccc1NC(=O)c1c(Br)cnn1C | 2.04% (inactive) |
| CCCc1cc(=S)n2c([nH]c3ccccc32)c1C#N | -0.23% (inactive) |
| Cc1cc(N/C=C\C(=O)c2ccc(Cl)c(Cl)c2)no1 | 24.8% (active) |
| CC(Sc1nnnn1C)C(=O)NC(=O)NC1CCCCC1 (stereo unspecified) | 6.95% (inactive) |
| Cn1c(N)cc(-c2ccc(F)cc2)c(C#N)c1=O | -1.46% (inactive) |
| C=CCNC(=S)/N=c1/ccccn1Cc1ccccc1 | 3.96% (inactive) |
| O=C1CCCC2=C1C(c1ccccc1)n1c(s/c(=C/c3cccc(F)c3)c1=O)=N2 (stereo unspecified) | 35% (active) |
| CC(C)C(C#CC1CC1)N(Cc1ccc2c(c1)OCO2)C(N)=NC(=O)/C=C/c1cccc(C(F)(F)F)c1 (stereo unspecified) | -2.7% (inactive) |
| O=C(Nc1ccc(O)cc1)c1ccccc1O | 3.46% (inactive) |
| N#Cc1ccccc1Sc1ccccc1C(=O)OCC(=O)NC1CCCCC1 | 61.4% (active) |
| CCc1ccc(Nc2ncc3c(n2)CC(c2ccco2)CC3=O)cc1 (stereo unspecified) | 2.68% (inactive) |
| COc1ccc(C(=O)COC(=O)C(O)c2ccccc2)c(OC)c1 (stereo unspecified) | 7.39% (inactive) |
| CSc1ccccc1C(=O)OCC(=O)N1CCN(C(C)=O)CC1 | -6.48% (inactive) |
| CCN(CC)CCCNC(=O)c1ccc2c(=O)n(Cc3ccc4c(c3)OCO4)c(=S)[nH]c2c1 | -2.35% (inactive) |
| COc1ccccc1C(=O)Oc1ccc(N2C(=O)CCC2=O)cc1 | -3.5% (inactive) |
| CCCCCCNC(=O)CSc1nccn1Cc1ccccc1 | 1.93% (inactive) |
| COc1ccc(N(Cc2ccc(N(C)C)cc2)C(=O)c2ccc(S(C)(=O)=O)cc2)cc1 | -2.66% (inactive) |
| Cc1cc(=O)oc(C)c1C(=O)N1CCCCC1 | 20.1% (active) |
| CC(NCc1ccco1)C(=O)N1CCCCC1 (stereo unspecified) | -4.97% (inactive) |
| NC(=O)c1ncn([C@@H]2O[C@H](C(=O)O)[C@@H](O)[C@H]2O)n1 | -0.1% (inactive) |

| SMILES | activity |
| --- | --- |
| CCc1ccc(C(=O)NNC(=O)C2CCN(c3ncnc4sc(C)c(C)c34)CC2)cc1 | -5.39% (inactive) |
| O=S(=O)(c1ccccc1)c1nc(Cc2ccccc2)oc1N1CCOCC1 | -4.54% (inactive) |
| COCCCNC(=O)CNC(=O)c1nn(-c2ccc(OC)cc2)c(=O)c2ccccc12 | -5.1% (inactive) |
| CCC(C)[C@H]1O[C@]2(CC[C@@H]1C)C[C@@H]1C[C@@H](C/C=C(\C)[C@@H](O[C@@H]3C[C@H](OC)[C@H](O[C@H]4C[C@H](OC)[C@@H](O)[C@H](C)O4)[C@H](C)O3)[C@@H](C)/C=C/C=C3\CO[C@@H]4[C@H](O)C(C)=C[C@@H](C(=O)O1)[C@]34O)O2 (stereo partly specified) | 6.63% (inactive) |
| CCOc1ccc2cc(C#N)c(SCC(=O)OC)nc2c1 | 116% (active) |
| O=C(CN1C(=O)/C(=C/c2ccccc2F)Sc2ccccc21)NCc1cccnc1 | -1.22% (inactive) |
| Fc1ccc(-c2ccc(-c3nn4c(-c5ccco5)nnc4s3)o2)cc1 | -8.14% (inactive) |
| CCn1c(SCC(=O)N(C)C2CCS(=O)(=O)C2)nnc1-c1cccs1 (stereo unspecified) | 1.18% (inactive) |
| COC(=O)CSc1nc2c(c(C3CC=CCC3)c1C#N)CCC2 (stereo unspecified) | 0.02% (inactive) |
| Cc1ccc(NS(=O)(=O)c2cc3c(cc2Br)NC(=O)CO3)cc1C | 23.4% (active) |
| O=C(Nc1cccnc1)c1noc2c1CCCCC2 | 0.99% (inactive) |
| O=C(CC12CC3CC(CC(C3)C1)C2)NCc1ccco1 | -3.49% (inactive) |
| CCOC(=O)NC(=O)CSc1nnc(SCCC(=O)O)s1 | 0.79% (inactive) |
| Cc1ccc(S(=O)(=O)N2[C@@H](Cc3ccccc3)CO[C@H]2CC(=O)OCc2ccccc2)cc1 | -1.88% (inactive) |
| N#Cc1cccc(NC(=O)COC(=O)c2ccccc2C(=O)c2ccc(Cl)c([N+](=O)[O-])c2)c1 | 3.08% (inactive) |
| CCOC(=O)c1cc(-c2ccc(Cl)s2)nc2c1c(C)nn2C | 11.4% (inactive) |
| CCOC(=O)CNC(=O)CSc1ccc2nnc(-c3cccnc3)n2n1 | 3.05% (inactive) |
| Cc1ccc(C(=O)C2CCN(CC(=O)NCCC(C)C)CC2)cc1 | -0.72% (inactive) |
| CC(C)(C)c1ccc(C(=O)Nc2cc(Cl)c(Br)cc2C(=O)O)cc1 | -8.64% (inactive) |
| Cc1ccc(N(CC(=O)Nc2cc(C)cc(C)c2)S(=O)(=O)c2cccc3nonc23)cc1 | 0.18% (inactive) |
| COc1ccc(C(=O)N2CCCN(C)CC2)c(OC)c1 | 1.46% (inactive) |
| c1ccc(CSc2ncnc3c2sc2nc(N4CCOCC4)c4c(c23)CCCC4)cc1 | 158% (active) |
| C=CCN(N=Nc1cccc([N+](=O)[O-])c1)c1cccc([N+](=O)[O-])c1 | 9.23% (inactive) |
| COc1cccc(CN(C)CC(=O)NCc2ccccc2Cl)c1OC | -3.26% (inactive) |
| Cc1cc(Br)cn2c(Cc3ccccc3C(F)(F)F)c(C3CCCCC3)nc12 | -1.46% (inactive) |
| CCOC(=O)c1ccc(NC(=S)N2CCN(c3ccccn3)CC2)cc1 | 26.1% (active) |

| SMILES | activity |
| --- | --- |
| CCCCOc1ccc(N(CC(=O)NC(C)C)C(=O)CCC(=O)Nc2ccccn2)cc1 | -9.8% (inactive) |
| COc1ccc(NC(=O)c2sc(=O)n(Cc3ccc(S(=O)(=O)N(C)C)cc3)c2C)cc1 | 4.54% (inactive) |
| Cc1ccc(NS(=O)(=O)c2cc3c(cc2C)NC(=O)CO3)cc1 | 10.7% (inactive) |
| CCOC(=O)c1[nH]c2ccc(C)cc2c1N=C(C)N(C)C | 0.97% (inactive) |
| CCCC1CCC2(CCCN2CCOC(=O)NCc2ccccc2)CC1 (stereo unspecified) | 4.94% (inactive) |
| O=C(COC(=O)c1cccc(Br)c1)Nc1cccc2c1C(=O)c1ccccc1C2=O | 114% (active) |
| O=C(CC1SC(=Nc2ccccc2)N(Cc2ccccn2)C1=O)Nc1cccc(Cl)c1 (stereo unspecified) | 1.93% (inactive) |
| CCOC(=O)c1sc(=NC(=O)/C=C/c2cccs2)n(C)c1C | -0.21% (inactive) |
| CCC(=O)c1c(CC)c2n3c1=CC[C@H]3CC(Br)C=2 (stereo partly specified) | 2.99% (inactive) |
| COc1cc(OC)c(N2CC(C(=O)Nc3cc(Cl)ccc3N3CCOCC3)CC2=O)cc1Cl (stereo unspecified) | 15.7% (active) |
| CN1CCc2nc(SC(C(=O)O)c3ccccc3)c(C#N)c(-c3cccs3)c2C1 (stereo unspecified) | -2.52% (inactive) |
| O=C(CSc1ncnc2c1oc1ccccc12)NC1CCCC1 | -1.38% (inactive) |
| COC(=O)C[C@H]1C[C@@H]2c3cc(N(C)C)ccc3O[C@@H]2[C@H](CO)O1 | 7.34% (inactive) |
| O=[N+]([O-])/C=C1\CCCCCN1 | -3.45% (inactive) |
| CCOC(=O)c1ccc(NC(=O)CCn2c(=O)oc3ccccc32)cc1 | -4.86% (inactive) |
| CCn1c(SCC(=O)Nc2cccc(F)c2)nnc1-c1cc2cc(Br)ccc2o1 | 56.3% (active) |
| O=C(COc1ccc2ccccc2c1)N1CCN(C(=O)c2cccs2)CC1 | 7.29% (inactive) |
| Cc1ccc(-n2c(C)cc(/C=C(\C#N)C(=O)NCC3CCCO3)c2C)cc1 (stereo unspecified) | -8.1% (inactive) |
| COCc1cc(C)nc(SCC(=O)Nc2cccc(C)c2)c1C#N | 20.6% (active) |
| Cc1ccc(CS(=O)(=O)CCC(=O)NCc2ccc(F)cc2)cc1 | -2.15% (inactive) |
| C=CCN(Cc1ccc2c(c1)OCO2)C(C#CC1CC1)C(C)(C)C (stereo unspecified) | 0.61% (inactive) |
| CCN1C(=O)/C(=C\N2CCOCC2)SC1=S | 2.02% (inactive) |
| CCCCN(CCCC)CCNC(=O)CN1C(=O)COc2ccc(S(=O)(=O)N3CCOCC3)cc21 | 2.87% (inactive) |
| O=C(CSc1nc2ncccc2[nH]1)Nc1ccc2c(c1)OCCO2 | -0.69% (inactive) |
